Assay results: article PMC10726135, “HNF4α isoforms regulate the circadian balance between carbohydrate and lipid metabolism in the liver”
The full ranking holds about 18,000 sequences; the median of “log2 normalized intensity” is about 0.39, and the highest 2% start at about 6.6. The entries come from a sample that favours the highest values as a whole.

molecular target: T1, HNF4alpha2 (COS-7 nuclear extract) (Homo sapiens, UniProt P41235 1-474); assay: protein-binding microarray; COS-7 nuclear extract on double-stranded Agilent 4x180k PBM; binding buffer, salt, pH and temperature not given in the material; high values mean tight binding; settings: chain copies: 2; label: 3' end of strand 1 on the slide; dsDNA, one strand shown
T1 sequence: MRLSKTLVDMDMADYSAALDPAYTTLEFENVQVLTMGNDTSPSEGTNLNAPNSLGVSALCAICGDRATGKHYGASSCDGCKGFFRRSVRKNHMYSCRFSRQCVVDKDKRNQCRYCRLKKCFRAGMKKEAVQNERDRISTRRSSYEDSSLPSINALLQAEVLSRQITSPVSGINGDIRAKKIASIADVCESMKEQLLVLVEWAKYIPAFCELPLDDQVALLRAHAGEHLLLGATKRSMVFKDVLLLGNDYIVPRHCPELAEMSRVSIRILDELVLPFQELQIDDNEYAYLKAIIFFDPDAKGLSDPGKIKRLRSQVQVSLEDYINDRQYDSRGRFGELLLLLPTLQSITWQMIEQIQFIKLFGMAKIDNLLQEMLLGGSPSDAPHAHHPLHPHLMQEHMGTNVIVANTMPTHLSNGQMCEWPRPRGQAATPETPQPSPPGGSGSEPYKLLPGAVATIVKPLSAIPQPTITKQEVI
Method in brief: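 Nuclear extracts from COS-7 cells expressing a transiently transfected human HNF4α isoform were put on a custom Agilent SurePrint G3 4x180k array carrying ~44,000 double-stranded ~60-nt test sequences in quadruplicate. Imaging used an Agilent G2565CA scanner at 2-µm resolution. Binding signal is the background-corrected, normalized gProcessedSignal from Agilent software.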

Sequence	binding signal
GTCTGATCTTCCTGAGGAGAGCAAAGATCAGCCTAGGGAGATTAGAGTATCGGTCGA	2.54 log2 normalized intensity
GACAGCTGGGCCCTGCCTGACCTGCCCTTTGCCTAGGGAGATTAGAGTATCGGTCGA	4.42 log2 normalized intensity
ACCAAGGGTCATGCTGGTCTCCTTGCCCCAGCCTAGGGAGATTAGAGTATCGGTCGA	1.74 log2 normalized intensity
AGCTGACGCCCCACCCCCTCCACCCCTGCCGCCTAGGGAGATTAGAGTATCGGTCGA	6.82 log2 normalized intensity
CCCTCTGAGTGTTTGACCTTTCACCCAGAAGCCTAGGGAGATTAGAGTATCGGTCGA	6.42 log2 normalized intensity
GGCCTGATAGATTTTGCATTGCTCACATAGGCCTAGGGAGATTAGAGTATCGGTCGA	-0.988 log2 normalized intensity
ATCTCAGCTCACTGTAACCTTTGCCCCCCTGCCTAGGGAGATTAGAGTATCGGTCGA	8.75 log2 normalized intensity
ATACTTTCAGCTAGCTGAGTGAGTAGGTTCGCCTAGGGAGATTAGAGTATCGGTCGA	1.31 log2 normalized intensity
ATACGATAATGTCAAACATCTTATATCAACGCCTAGGGAGATTAGAGTATCGGTCGA	0.675 log2 normalized intensity
CTGGAGTCCAAAGGTCAGCAAGCCTGGAGTGCCTAGGGAGATTAGAGTATCGGTCGA	6.88 log2 normalized intensity
AAGTCCAGTCTTATCTGAGACTCAAGGCAAGCCTAGGGAGATTAGAGTATCGGTCGA	-0.968 log2 normalized intensity
GGAGAGCTAGTAAGGAGCTGAGTCATAGTGGCCTAGGGAGATTAGAGTATCGGTCGA	-0.825 log2 normalized intensity
CTTCCCAGCTGCTGGTCAAAGGGCATTACTGCCTAGGGAGATTAGAGTATCGGTCGA	4.94 log2 normalized intensity
AGGCCCCAGCCACGCCCTCTAACCCAGGTTGCCTAGGGAGATTAGAGTATCGGTCGA	3.08 log2 normalized intensity
GTCTGTTGACCTTTGGCCAAGGGCAGTGTTGCCTAGGGAGATTAGAGTATCGGTCGA	6.71 log2 normalized intensity
CGGGAGGCAAGATAAGGGTAATCACCCCCAGCCTAGGGAGATTAGAGTATCGGTCGA	2.34 log2 normalized intensity
AAGAGCTGAGGAAGTGCTGACCTTTGGTCTGCCTAGGGAGATTAGAGTATCGGTCGA	7.29 log2 normalized intensity
AAAAGTGACCTTTGCTCCAGTTCCCAATAAGCCTAGGGAGATTAGAGTATCGGTCGA	5.9 log2 normalized intensity
CTCCAGGGCACTGCCCTTTGGAACCTGCCCGCCTAGGGAGATTAGAGTATCGGTCGA	5.54 log2 normalized intensity
GTCCGGCAGAGCTATGGAATTTTGGCCTTTGCCTAGGGAGATTAGAGTATCGGTCGA	3.22 log2 normalized intensity
AAGCTCTGGAGTCCAAAGGTCAGCAAGCCTGCCTAGGGAGATTAGAGTATCGGTCGA	7.73 log2 normalized intensity
GCCTGTCAGGCCCAGAAACACTGAACCTTGGCCTAGGGAGATTAGAGTATCGGTCGA	1.63 log2 normalized intensity
ACGTGGCAATCATTCTGTCTGCCTTCAGGCGCCTAGGGAGATTAGAGTATCGGTCGA	-0.947 log2 normalized intensity
TTACCGGTGTGACTTTGGTTGGATTTCTTGGCCTAGGGAGATTAGAGTATCGGTCGA	1.54 log2 normalized intensity
AAGCCCTTCTTCTGGAGCCTCAGTAAGTTTGCCTAGGGAGATTAGAGTATCGGTCGA	0.629 log2 normalized intensity
ATGCTGGTCTCCTTGCCCCACCCCCCACCCGCCTAGGGAGATTAGAGTATCGGTCGA	7.6 log2 normalized intensity
CCCAGGTACGGAGGACAGCCACCCGTGCTTGCCTAGGGAGATTAGAGTATCGGTCGA	-0.928 log2 normalized intensity

Sequence	binding signal
CCAAACAGAACAAAGTCCAGTAAGGACAGTGCCTAGGGAGATTAGAGTATCGGTCGA	2.51 log2 normalized intensity
TAACAGGATTTTTGCTGAAGACAGGCCAGGGCCTAGGGAGATTAGAGTATCGGTCGA	-0.417 log2 normalized intensity
AGTGAACTCAAAGAAAAGTTATGTTGGGCAGCCTAGGGAGATTAGAGTATCGGTCGA	1.17 log2 normalized intensity
CTGGTGTGCTTTCTGTCCTCTCAAAGTCCAGCCTAGGGAGATTAGAGTATCGGTCGA	3.7 log2 normalized intensity
ATTAACTAACCTTTGAACCAGATGGCCCTCGCCTAGGGAGATTAGAGTATCGGTCGA	3.62 log2 normalized intensity
AAAATTAAGGTTCAAAGGGAAAAAATAATCGCCTAGGGAGATTAGAGTATCGGTCGA	-0.757 log2 normalized intensity
TGGTTTTATGGTGTCTTATCTTCCTCTGGCGCCTAGGGAGATTAGAGTATCGGTCGA	1.96 log2 normalized intensity
ATGAAGATATATTCCTTCAGGAAGGCCTGTGCCTAGGGAGATTAGAGTATCGGTCGA	0.708 log2 normalized intensity
GTTGCTTCCACCTATGAGTCTGTAAAGTCAGCCTAGGGAGATTAGAGTATCGGTCGA	0.468 log2 normalized intensity
CAATTAGAGCAAAGGTTACTGCAGAGAAGAGCCTAGGGAGATTAGAGTATCGGTCGA	1.54 log2 normalized intensity
GGGATGGACTTTGGCCCTCAGCCCAATGTGGCCTAGGGAGATTAGAGTATCGGTCGA	6.2 log2 normalized intensity
CCTAAGCCTTATTATCTGCTTTTATGACCTGCCTAGGGAGATTAGAGTATCGGTCGA	3.06 log2 normalized intensity
CTTGACCTTTGATCCAGGCTCAGTGGGCGTGCCTAGGGAGATTAGAGTATCGGTCGA	4.91 log2 normalized intensity
CCACTCTTTTTTAGACTTTGACCTCCATATGCCTAGGGAGATTAGAGTATCGGTCGA	7.61 log2 normalized intensity
GCCATGGACTGCTGACCTTTGAACCCTGAGGCCTAGGGAGATTAGAGTATCGGTCGA	10.1 log2 normalized intensity
GGTGGACTTTGGCCGTGAAGCCGTCCTGTCGCCTAGGGAGATTAGAGTATCGGTCGA	5.03 log2 normalized intensity
CACCAGAAAAATGTACATGTGCAAAAGCACGCCTAGGGAGATTAGAGTATCGGTCGA	0.628 log2 normalized intensity
ATTTGAGGGTGACACTGCTCTCTCCAGGGGGCCTAGGGAGATTAGAGTATCGGTCGA	-0.738 log2 normalized intensity
TGCAGCAAAACTTTAGGACTTTGAACCTTGGCCTAGGGAGATTAGAGTATCGGTCGA	8.63 log2 normalized intensity
AATGATGATGACTTTTGACCCCAGGGGAAAGCCTAGGGAGATTAGAGTATCGGTCGA	5.51 log2 normalized intensity
TGGAGCATGACCCTTTGCAGGTGGGAGAGGGCCTAGGGAGATTAGAGTATCGGTCGA	0.139 log2 normalized intensity
GGACTTTGAACCTTGGGTCTGTAATCTCACGCCTAGGGAGATTAGAGTATCGGTCGA	7.11 log2 normalized intensity
CCTCCCTCCATGCTGTAGATTGTGGAATGTGCCTAGGGAGATTAGAGTATCGGTCGA	1.81 log2 normalized intensity
CCCATCGACCTTTGCTCCCGACTCTGAGGCGCCTAGGGAGATTAGAGTATCGGTCGA	5.07 log2 normalized intensity
GGGGAGGTCAACCAGGGAAATTACCCTCTAGCCTAGGGAGATTAGAGTATCGGTCGA	-0.241 log2 normalized intensity
GAATCAATGCCTGATTCCAAAGTCCACTTTGCCTAGGGAGATTAGAGTATCGGTCGA	6.91 log2 normalized intensity
TGGGAGACATTCCTTCAGCGTGAACTTTGAGCCTAGGGAGATTAGAGTATCGGTCGA	6.72 log2 normalized intensity
